Most compounds without a hit are left out; they make up all but 4.1% or so of the library.
hgDAF12 agonist – H. glycines DAF-12 receptor agonists, primary screen, cell-based, luminescence, HEK293, GAL4 fusion, UAS-luciferase; activation, % at 6.8 µM; 370,000 compounds, 1.8% hits; HEK293 GAL4-hgDAF12 UAS-luciferase reporter, agonist luminescence; normalized to butyrate control; Nuclear hormone receptor DAF-12 (Heterodera glycines), GAL4 fusion;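 active means activation above a cutoff set at the mean of all screened compounds plus 3 SD, cut at about 10% in these data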;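 further: 0% = DMSO wells and 100% = sodium butyrate wells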
DAX1 inh-1 – DAX1 (NR0B1) inhibitors on StAR promoter, primary screen, cell-based, luminescence, SF-1 (NR5A1), full-length DAX-1; HEK293T StAR-luciferase reporter, SF-1/DAX-1 repression relief; inhibition, % at 6.8 µM; 370,000 compounds, 1.1% hits; AID 652010, 2013;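 active means inhibition above the mean over all tested compounds plus 3 SD, cut at about 3.6% in these data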;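 further: 0% = DAX-1 cells with DMSO and 100% = cells lacking DAX-1 with DMSO; higher inhibition means more luminescence from relief of DAX-1 repression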
hcDAF-12 act – H. contortus DAF-12 nuclear receptor activators, primary screen, cell-based, luminescence, HEK293, lit1-tk-luc reporter | activation, % at 6.8 µM | 370,000 compounds, 1.4% hits | AID 652067, 2013 | HEK293 hcDAF-12 lit1-tk-luc reporter; 0% DMSO, 100% Δ7-dafachronic acid;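 active means activation above the mean of all tested compounds plus 3 SD, cut at about 5.5% in these data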;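 further: 100% = response to 3 µM Δ7-dafachronic acid high control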
DAX1 inh-2 – DAX1 (NR0B1) inhibitors, primary screen, cell-based, HEK293, Gal4-DAX1, luciferase luminescence. 340,000 compounds, 0.99% hits. inhibition, % at 6.75 µM. Nuclear receptor subfamily 0 group B member 1 (Homo sapiens), P51843. HEK293 Gal4-DAX1 luciferase reporter;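 active means inhibition above the mean over all tested compounds plus 3 SD, cut at about 4.2% in these data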;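 further: 0% = DAX1-transfected cells with DMSO and 100% = empty-vector control cells with DMSO; inhibition shows as a rise in luminescence from relieved DAX1 repression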
Target sequence (P51843 207-470 limits assumed): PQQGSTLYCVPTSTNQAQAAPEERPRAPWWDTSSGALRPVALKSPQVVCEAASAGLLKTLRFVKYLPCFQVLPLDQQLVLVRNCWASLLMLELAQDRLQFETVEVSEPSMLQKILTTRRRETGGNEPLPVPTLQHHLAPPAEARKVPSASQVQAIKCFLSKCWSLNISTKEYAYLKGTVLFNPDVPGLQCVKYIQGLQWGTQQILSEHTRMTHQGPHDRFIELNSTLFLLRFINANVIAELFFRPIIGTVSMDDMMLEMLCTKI
ssDAF12 agonist – S. stercoralis DAF-12 nuclear receptor activators, primary screen, cell-based, luminescence, HEK293, GRIP1 co-expression, lit1-tk-luc | 370,000 compounds, 1% hits | HEK293 ssDAF-12/GRIP1 lit1-tk-luc reporter; % of 3 µM dafachronic acid response | activation, % at 6.8 µM | Nuclear hormone receptor DAF-12 (Strongyloides stercoralis);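 active means activation above the mean over all tested compounds plus 3 SD, cut at about 0.9% in these data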;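 further: 0% = DMSO-only wells and 100% = 3 µM delta7-dafachronic acid wells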
* marks the source's active call; other numbers are inactive results; . = no result given.

SMILES	hgDAF12 agonist	DAX1 inh-1	hcDAF-12 act	DAX1 inh-2	ssDAF12 agonist
CCOC(=O)c1sc(NC(=O)c2ccc3nc[nH]c3c2)nc1C	4	0	0	0	0
CC(=O)c1cc(-c2cccc(Cl)c2O)c(=O)n2c1CCC2	1	0	0	.	-1
COc1ccc(-n2c(SC/C=C/c3ccccc3)nnc2-c2cccs2)cc1	2	-2	-2	.	-2
COC(=O)c1ccc(NC(=O)CN(c2ccc(OC)cc2)S(C)(=O)=O)cc1	12*	1	3	0	-1
O=C(Cc1csc(Nc2nc(=S)[nH]c3ccccc23)n1)NCc1cccc(Cl)c1	0	-1	6.5*	0	1
Cc1ccc(C23CC4CC(CC(CN)(C4)C2)C3)cc1	0	0	2	4.9*	0
COC(=O)[C@H](C)N(Cc1cn(Cc2ccccc2)nn1)S(=O)(=O)c1ccccc1Br	2	-1	-1	.	-1
CCOc1ccc(-c2nc(CSCC(=O)NC3CCC3)c(C)o2)cc1	-5	.	-5	.	-3
CC(=O)N1CCc2c(sc(NC(=O)C3CC3)c2-c2nc3ccccc3s2)C1	1	-3	-1	1	-1
N#CC1=C(N)n2c(s/c(=C\c3ccco3)c2=O)=C(C#N)C1c1ccco1 (configuration not stated)	0	0	3	1	1.6*
CCN(CC)c1ccc(/C=N/NC(=O)c2ccc3c(c2)OCCO3)cc1	3	0	0	0	-1
CN(C)S(=O)(=O)c1ccc(C(=O)Nc2ccc3c(c2)CCC3)cc1	1	0	0	0	-1
c1ccc(-c2nc(NCc3cccnc3)c3oc4ccccc4c3n2)cc1	8	-1	6.3*	-2	0
CNC(=O)CC1C(=O)N(Cc2ccccc2)C(=S)N1NC(=O)c1cccc(F)c1 (configuration not stated)	2	0	-3	-1	1.2*
Cc1ccccc1-c1cccc([C@@H]2C[C@H]3[C@H](CON3C)CN2S(=O)(=O)c2ccccc2C)c1	-1	-1	-1	0	-2
COc1ccc(C)cc1NC(=O)C1COc2ccccc2O1 (configuration not stated)	2	4.2*	3	-1	-1
OCC1OC(n2ccc3c(SCc4ccccc4)ncnc32)C(O)C1O (configuration not stated)	13*	3	2	3	-1
O=C(O)c1cccc2c(-c3ccccc3)c(-c3ccccc3)[nH]c12	-3	0	0	-1	-1
CSc1nccc(N/N=C/c2ccccc2)n1	11*	0	2	5.1*	0
O=C(N/N=C/c1c[nH]c2ccc(Br)cc12)c1ccccn1	16*	2	3	4	0
COC(=O)[C@H](C(C)C)N(Cc1cn(Cc2ccc(C)cc2)nn1)S(=O)(=O)c1ccc(F)cc1Br	1	-1	-3	.	-1
COc1ccc(CCNC(=O)C/C(C)=N/NC(=O)c2ccc(N)cc2)cc1OC	6	1	4	1	0.9*
CCOc1ncccc1C(=O)OCC(=O)c1ccccc1	-2	-1	-2	-1	-2
Cc1cnc(NC(=O)Cc2ccccc2Cl)s1	0	-1	0	1	-1
CC(=O)Nc1c(-c2ccc(F)cc2)nc2ncccn12	0	-1	1	.	-1
O=C(O)C(=O)Cc1c[nH]c2ccccc12	3	-1	1	2	1.2*
CC(=O)C1=C(C)N(c2ccccc2)C(=O)C1(NS(=O)(=O)c1ccc(N)cc1)C(F)(F)F (configuration not stated)	3	1	5.6*	1	1.5*
O=[N+]([O-])c1cc(C=Nc2ccc3ccccc3c2)ccc1Br	5	1	2	1	1.2*
